# Most compounds without a hit are left out; they make up all but 1.1% or so of the library.
# HTR5A inv ag: HTR5A inverse agonists in luminescence cell assay, primary screen, counter-screen for OPRM1-OPRD1 heterodimer inverse agonist project, full-deck HTS; AID 504634, 2011; inhibition, % at 9.3 µM; 0.083% of 340,000 active; HTR5A cell line, inverse agonism; in the data active = inhibition mostly above about 23%, no sharp cut-off; inactive = mostly below about 18%;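 also: 0% = cells with DMSO and 100% = no-cell wells with DMSO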
# OPRM1-OPRD1 ag: agonists of OPRM1-OPRD1 heterodimerization, primary screen, cell-based, luminescence; activation, % at 9.3 µM; cells; 0.3% of 340,000 active; Mu-type opioid receptor (Homo sapiens) + Delta-type opioid receptor (Homo sapiens), …; in the data active = activation above about 18%;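 also: 0% = vehicle-treated cells and 100% = reference agonist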
# Target sequence (P35372 whole entry, looked up): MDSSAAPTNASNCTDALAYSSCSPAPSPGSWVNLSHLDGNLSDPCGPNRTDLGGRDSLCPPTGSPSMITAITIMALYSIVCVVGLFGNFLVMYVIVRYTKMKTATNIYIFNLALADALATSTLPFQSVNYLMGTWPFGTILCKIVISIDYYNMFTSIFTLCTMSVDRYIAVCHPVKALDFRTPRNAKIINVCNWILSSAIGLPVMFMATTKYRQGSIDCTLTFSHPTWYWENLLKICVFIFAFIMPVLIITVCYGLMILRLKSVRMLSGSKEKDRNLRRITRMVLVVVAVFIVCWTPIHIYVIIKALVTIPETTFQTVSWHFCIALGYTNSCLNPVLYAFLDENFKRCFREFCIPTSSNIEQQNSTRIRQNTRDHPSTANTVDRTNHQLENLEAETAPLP
# Target sequence (P41143 whole entry, looked up): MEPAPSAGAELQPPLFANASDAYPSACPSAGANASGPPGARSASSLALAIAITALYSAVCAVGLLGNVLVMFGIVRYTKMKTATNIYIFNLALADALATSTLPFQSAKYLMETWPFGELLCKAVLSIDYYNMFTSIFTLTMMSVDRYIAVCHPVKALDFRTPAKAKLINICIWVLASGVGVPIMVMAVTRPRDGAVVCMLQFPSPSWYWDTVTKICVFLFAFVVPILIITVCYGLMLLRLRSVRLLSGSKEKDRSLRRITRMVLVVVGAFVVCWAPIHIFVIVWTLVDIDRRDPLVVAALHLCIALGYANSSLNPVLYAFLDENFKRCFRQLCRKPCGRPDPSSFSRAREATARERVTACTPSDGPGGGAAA
# HTR5A ag: HTR5A agonists in luminescence cell assay, primary screen, counter-screen for OPRM1-OPRD1 heterodimer agonist project, full-deck HTS; 5-hydroxytryptamine receptor 5A (Homo sapiens), P47898; cell-based; activation, % at 9.3 µM; 0.61% of 340,000 active; in the data active = activation mostly above about 9.5%, no sharp cut-off; inactive = mostly below about 7.6%;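 also: 0% = cells with vehicle only and 100% = reference agonist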
# OPRM1-OPRD1 inv: inverse agonists of MOR-DOR heterodimerization, primary screen, cell-based, luminescence | Mu-type opioid receptor (Homo sapiens) + Delta-type opioid receptor (Homo sapiens), … | cell-based MOR-DOR heterodimer luminescence, inverse agonism | inhibition, % at 9.3 µM | 0.21% of 340,000 active | AID 504357, 2011; in the data active = inhibition above about 22%, passing the limit was not always enough;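 also: 0% = cells with DMSO and 100% = wells without cells with DMSO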
# * hit, by the source's call; i = inactive; + = active, no number.
SMILES,HTR5A inv ag,OPRM1-OPRD1 ag,HTR5A ag,OPRM1-OPRD1 inv
CCN(Cc1ccccc1)S(=O)(=O)c1c[nH]c(C(=O)OC)c1,-3,-3,1,14
CCOc1ccc(S(=O)(=O)N2CCCC(C(=O)NCc3ccncc3)C2)cc1Cl (stereo not given),8,4,-3,-29
O=C1N/C(=C/c2cccn2-c2ccc(F)cc2)C(=O)N1Cc1ccccc1F,22,4,12*,-23
CC1CN(C(=O)COC(=O)/C=C/c2ccc(C(F)(F)F)cc2)CC(C)O1 (stereo not given),-17,-1,7,6
O=C1c2ccccc2-c2onc3ccc(N4CCCC4)c1c23,-4,19*,6,-97
N#CC1=C2N=C(N)c3c(sc4c3CCCCC4)N2C2=C(C(=O)CCC2)C1c1ccccc1 (stereo not given),12,-1,1,6
NC(CSC(c1ccccc1)(c1ccccc1)c1cccc2ccccc12)C(=O)O (stereo not given),-21,21*,5,-92
Cc1ncc(CO)c2c1Oc1nc(-c3ccccc3F)nc(SCC(=O)N(C)c3ccccc3)c1C2,-5,20*,12*,-103
CCOC(=O)C1CCCN(c2c(C(=O)c3ccccc3)cnc3ccc(OC)cc23)C1 (stereo not given),30*,-7,-12,36*
Cc1ccc(C(C)C)c(OCC(O)CN(C)Cc2ccccc2)c1 (stereo not given),-44,6,12*,-25
COc1ccc(N(CC(=O)NC2CCCC2)C(=O)c2ccc(C)s2)c(OC)c1,-20,-3,7,18
COC1=C(c2ccccc2)C(=O)c2ccccc2C1=O,36,8,-3,-57
Cc1ccccc1-c1cc2c(nn1)-c1ccccc1C2=O,-10,-2,1,14
On1ccccc1=S,23,i,-10,+
COCc1ccc(CN2CCCC(C(=O)Nc3ccc(-c4cccc(OC)c4)cc3)C2)o1 (stereo not given),-13,4,12*,-20
N/C(=N\OC(=O)c1ccc(Cl)c(Cl)c1)c1ccccn1,-3,5,14*,-25
N#Cc1cccnc1Nc1ccc(Cl)cc1,-22,-2,8,9
O=C(/C=C/c1cccs1)NCc1ccc2c(c1)OCO2,0,-2,0,10
Cc1cc(Nc2nc3ccccc3nc2Cl)n(-c2ccc([N+](=O)[O-])cc2)n1,38*,-1,-8,8
Cn1c(=O)c2c(ncn2Cc2ccc(Cl)cc2)n(C)c1=O,-21,-2,8.0*,12
Cc1cc(C)c(C(=O)C(C)OC(=O)C2=COCCO2)cc1C (stereo not given),17,0,-2,-2
CCCn1c(C)cc(C(=O)COC(=O)c2cc(S(=O)(=O)NCC(C)C)c(Cl)cc2Cl)c1C,-10,0,14*,0
Fc1ccc(-n2cc(-c3ccccc3)c3c(NN4CCOCC4)ncnc32)cc1,46*,-6,-17,34*
COc1cc2c(cc1NC(=O)C(C)N1CCN(S(=O)(=O)c3ccc(C)c(C)c3)CC1)oc1ccccc12 (stereo not given),2,-1,-1,5
O=C1N/C(=C/c2cccn2-c2ccccc2)C(=O)N1Cc1ccc(F)cc1,-5,3,1,-14
SMILES,HTR5A inv ag,OPRM1-OPRD1 ag,HTR5A ag,OPRM1-OPRD1 inv
CCN(CC)CCN(C(=O)/C=C/c1cccs1)c1nc2ccc(C)cc2s1,-17,4,13*,-20
CC(C)(C)C1=CC(=O)C(=O)C(C(C)(C)C)=C1,-12,36*,5,-184
CCn1c(SCC(=O)Nc2cc(C)on2)nc2sc3c(c2c1=O)CCCC3,-28,26*,21*,-151
CC1(NC(=O)CCc2ccccc2)CCN(CCCc2ccccc2)C1=O (stereo not given),-5,-1,5,3
O=C(CCCCCn1c(=S)[nH]c2ccc(N3CCOCC3)cc2c1=O)NCc1ccc(Cl)cc1,-35,2,13*,-11
COc1ccc(-c2csc(NC(=O)C3=NN(c4ccccc4)C(=O)CC3)n2)cc1,-27,-1,10*,7
OC(CN1CCN(c2cccc(Cl)c2)CC1)c1ccccc1 (stereo not given),-49,5,13*,-30
COc1ccccc1C(=O)Cc1ccccc1,-11,-1,3,7
CC(C)(C)c1nn(-c2ccccc2)c2[nH]c(=O)c(CNCc3ccc4c(c3)OCO4)cc12,-28,6,12*,-36
Cc1cc(N)n(Cc2cccs2)n1,10,0,3,1
COc1ccc(OCCN(C)Cc2c(O)ccc3ccccc23)cc1,-28,5,3,-38
COc1ccc2c(Cl)c(-c3nnc(SCC(N)=O)n3C)sc2c1,5,0,-2,-1
O=C(CN1CCN(S(=O)(=O)c2ccccc2F)CC1)Nc1ccnn1C1CCCC1,-1,-3,-2,12
Cc1ccc(C(=O)O/N=C2\CCCc3ccccc32)cc1,-23,4,9,-17
FC(F)Oc1cccc(NC(=S)N2CCN(c3ccccn3)CC2)c1,8,2,-3,-14
O=C(CCCCCn1c(=S)[nH]c2ccc(N3CCOCC3)cc2c1=O)NCc1ccc2c(c1)OCO2,-31,-2,12*,9
CC1CC(C)CN(CCCNC(=O)CN2C(=O)CSc3ccc(S(=O)(=O)N4CCOCC4)cc32)C1 (stereo not given),-33,-3,12*,14
Cc1ccc(Cl)cc1NC(=O)c1cnn2c1NC(c1ccco1)CC2C(F)(F)F (stereo not given),-28,7,0,-36
CCCCNC(=S)NNC(=O)CCn1nc(C)c(Br)c1C,49*,-14,-10,76*
Oc1ccc(-c2csc(Nc3ccc4c(c3)OCO4)n2)c(O)c1,6,4,0,-20
CN1C(=O)[C@H]2[C@@H](C3CC3)N3C(=O)CN(Cc4ccc(-c5ccccc5)cc4)C(=O)[C@@]3(C)[C@H]2C1=O,-40,0,4,3
O=S(=O)(CC(O)CS(=O)(=O)c1ccc(Cl)cc1)c1ccccc1 (stereo not given),0,-2,-1,9
Cc1ccccc1C(=O)NC(=S)Nc1ncccn1,-13,-1,10,3
Cc1ccc2c(c1)COc1c3ccc(C(=O)N[C@@H](C)CO)cc3nn1-2,-14,-2,14*,9
CC1(C)Cc2c(c(N3CCOCC3)nc3snc(NC(=O)c4ccccc4)c23)CO1,-34,1,12*,-9
NC(=O)c1ccsc1NC(=O)CCS(=O)(=O)c1ccc(F)cc1,11,0,-4,-1
COCCNC(=O)CSc1n[nH]c(=O)n1CCc1ccccc1,5,-1,-1,7
O=C(NCc1ccc(F)cc1)C1CCC(CNS(=O)(=O)c2cccs2)CC1 (stereo not given),-23,4,14*,-26

# Compound activity (PubChem)
